Experimental data: PubChem BioAssay (EPA / NIEHS)
Inconclusive results are not listed. The source holds several records for some structures; these can differ, active in one and inactive in another. Calls of active or inactive are those of the source. The calls were made as follows, unless noted: active = hit-call score of the fitted dose curve at least 0.9, where 1 is the maximum; inactive = score below 0.9.

What was measured:
[1] = ATG_PPRE_CIS: Attagene CIS-FACTORIAL HepG2 Assay for human Peroxisome Proliferator-activated Response Element (PPRE) (AID 2282958); conditions: HepG2 PPRE cis-element reporter, Attagene transcription factor profiling; actives raise or lower the signal
Method in brief: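 Multiplexed reporter transcription units under cis-regulatory promoters were transfected into HepG2 cells to capture endogenous factor activity. A 24 h incubation preceded RNA isolation and fluorescent RT-PCR fragment analysis.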

[2] = ATG_RORE_CIS: Attagene CIS-FACTORIAL HepG2 Assay for human RAR-related Orphan Receptor Element (RORE) (AID 2282959); conditions: HepG2 Attagene cis-factorial RORE reporter, mRNA; actives raise or lower the signal
Method in brief: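 Fluorescence intensity of reporter-specific cDNA fragments, separated by capillary electrophoresis, gives the signal. Source: HepG2 liver cells transiently transfected with cis-element reporters and exposed 24 h; DMSO-normalized bidirectional fit.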

[3] = ATG_Sox_CIS: Attagene CIS-FACTORIAL HepG2 Assay for human SRY-box transcription factor (SOX) (AID 2282960); conditions: HepG2 Attagene cis-factorial SOX reporter, mRNA; actives raise or lower the signal
Method in brief: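 After 24 h of chemical treatment, transfected HepG2 reporter cells are lysed for total RNA. Transcript levels come from RT-PCR with labelled primer extension and capillary electrophoresis, analysed bidirectionally versus DMSO.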

[4] = biological target: Transcription factor Sp1 (Homo sapiens) (UniProt P08047); assay: ATG_Sp1_CIS: Attagene CIS-FACTORIAL HepG2 Assay for human Specificity Protein 1 (Sp1) (AID 2282961); conditions: HepG2 Sp1 cis-reporter transcription, actives raise or lower the signal
Chain of Transcription factor Sp1 (Homo sapiens) (P08047 whole entry, looked up): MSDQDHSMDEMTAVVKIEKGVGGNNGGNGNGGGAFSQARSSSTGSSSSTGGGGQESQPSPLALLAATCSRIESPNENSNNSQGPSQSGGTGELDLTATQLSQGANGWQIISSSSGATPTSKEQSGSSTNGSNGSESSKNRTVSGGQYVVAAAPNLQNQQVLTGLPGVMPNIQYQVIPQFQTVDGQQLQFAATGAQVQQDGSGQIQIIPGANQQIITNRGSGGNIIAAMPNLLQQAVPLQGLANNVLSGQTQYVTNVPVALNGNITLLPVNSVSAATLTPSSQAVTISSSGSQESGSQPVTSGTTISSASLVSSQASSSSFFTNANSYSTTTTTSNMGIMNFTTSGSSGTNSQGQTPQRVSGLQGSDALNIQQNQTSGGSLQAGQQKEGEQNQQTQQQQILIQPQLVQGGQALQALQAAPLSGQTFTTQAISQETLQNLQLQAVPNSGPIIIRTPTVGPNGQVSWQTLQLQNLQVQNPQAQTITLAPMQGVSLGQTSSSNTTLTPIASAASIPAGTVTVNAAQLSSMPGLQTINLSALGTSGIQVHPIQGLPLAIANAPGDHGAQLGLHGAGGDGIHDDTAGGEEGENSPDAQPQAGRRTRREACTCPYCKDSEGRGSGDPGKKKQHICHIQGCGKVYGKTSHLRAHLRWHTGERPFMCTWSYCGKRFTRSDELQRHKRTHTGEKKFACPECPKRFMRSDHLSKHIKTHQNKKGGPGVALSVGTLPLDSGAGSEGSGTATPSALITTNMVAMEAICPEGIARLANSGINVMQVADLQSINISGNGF
Method in brief: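 Sp1-driven reporter mRNA, read as capillary electrophoresis fluorescence after RT-PCR, in transiently transfected HepG2 cells dosed for 24 h; signal change in either direction relative to DMSO.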

[5] = ATG_SREBP_CIS: Attagene CIS-FACTORIAL HepG2 Assay for human Sterol Regulatory Element Binding (SREBP) (AID 2282962); conditions: HepG2 Attagene cis-factorial SREBP reporter, mRNA; actives raise or lower the signal
Method in brief: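 Endogenous factor activity is measured in HepG2 through multiplexed reporter units under cis-element control. Following a 24 h incubation, reporter transcripts are reverse-transcribed, PCR-amplified and sized by capillary electrophoresis; activity is fitted in both directions relative to DMSO.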

[6] = biological target: Signal transducer and activator of transcription 3 (Homo sapiens) (UniProt P40763); assay: ATG_STAT3_CIS: Attagene CIS-FACTORIAL HepG2 Assay for human Signal Transducer and Activator of Transcription 3 (STAT3) (AID 2282963); conditions: HepG2, Attagene cis-factorial STAT3 reporter transcription; actives raise or lower the signal
Chain of Signal transducer and activator of transcription 3 (Homo sapiens) (P40763 whole entry, looked up, the tested form may be a part): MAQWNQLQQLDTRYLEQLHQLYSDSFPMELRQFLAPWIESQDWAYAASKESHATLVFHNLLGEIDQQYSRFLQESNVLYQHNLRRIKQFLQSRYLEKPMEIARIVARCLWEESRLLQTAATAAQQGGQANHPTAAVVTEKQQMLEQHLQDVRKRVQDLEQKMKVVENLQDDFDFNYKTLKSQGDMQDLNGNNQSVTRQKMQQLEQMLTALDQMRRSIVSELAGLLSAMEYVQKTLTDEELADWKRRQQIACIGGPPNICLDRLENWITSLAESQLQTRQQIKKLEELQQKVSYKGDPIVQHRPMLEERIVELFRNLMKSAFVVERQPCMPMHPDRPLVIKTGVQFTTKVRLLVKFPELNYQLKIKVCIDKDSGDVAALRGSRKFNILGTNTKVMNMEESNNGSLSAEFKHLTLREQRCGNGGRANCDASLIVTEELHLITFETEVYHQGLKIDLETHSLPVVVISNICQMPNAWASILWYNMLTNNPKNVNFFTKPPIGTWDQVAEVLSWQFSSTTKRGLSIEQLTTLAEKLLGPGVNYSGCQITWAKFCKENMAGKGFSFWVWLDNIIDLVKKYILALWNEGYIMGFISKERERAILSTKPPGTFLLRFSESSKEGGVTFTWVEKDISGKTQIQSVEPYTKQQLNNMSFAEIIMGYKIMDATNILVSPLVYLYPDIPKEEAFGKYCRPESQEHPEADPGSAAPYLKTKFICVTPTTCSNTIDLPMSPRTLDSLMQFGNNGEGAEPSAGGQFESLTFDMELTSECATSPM
Method in brief: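 Readout: fluorescent reporter mRNA fragments resolved by capillary electrophoresis. Setup: HepG2 transfected with MRTUs reporting endogenous transcription-factor activity, dosed 24 h. Gain or loss of signal fitted bidirectionally against DMSO control.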

[7] = ATG_TA_CIS: Attagene CIS-FACTORIAL HepG2 Assay for human TA Basal Promoter (AID 2282964); conditions: HepG2 Attagene CIS-factorial TA basal promoter reporter; actives raise or lower the signal
Method in brief: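 Fluorescence from labelled RT-PCR reporter fragments, separated by capillary electrophoresis, gives the signal. Cells: HepG2 transiently carrying multiple reporter units, 24 h chemical dosing. Gain or loss relative to DMSO.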

[8] = ATG_TCF_b_cat_CIS: Attagene CIS-FACTORIAL HepG2 Assay for human T-Cell-Factor with beta-catenin (TCF/b-cat) (AID 2282965); conditions: HepG2 TCF/beta-catenin cis-reporter transcription, actives raise or lower the signal
Method in brief: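 HepG2, transient MRTU transfection, cis-element-driven reporters (endogenous TFs). 24 h compound exposure. Readout: reporter mRNA by RT-PCR + 6-FAM primer extension, HpaI digest, capillary electrophoresis. Gain/loss fit vs DMSO baseline.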

[9] = ATG_TAL_CIS: Attagene CIS-FACTORIAL HepG2 Assay for human TAL Basal Promoter (AID 2282966); conditions: HepG2 Attagene cis-factorial TAL promoter reporter; actives raise or lower the signal;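 also: background control endpoint measuring basal TAL promoter reporter mRNA not a specific factor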
Method in brief: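 After 24 hours of chemical exposure, transfected HepG2 cells yielded RNA that was converted to 6-FAM-labelled, HpaI-digested reporter fragments for capillary electrophoresis. Values derive from bidirectional fitting against DMSO controls.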

[10] = ATG_TGFb_CIS: Attagene CIS-FACTORIAL HepG2 Assay for human Transforming Growth Factor (TGF) (AID 2282967); conditions: HepG2 Attagene CIS TGFb reporter, mRNA transcription; actives raise or lower the signal
Method in brief: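 Bidirectional fitting relative to DMSO gave the endpoint. Underlying data: reporter mRNA from HepG2 cells carrying transiently transfected cis-regulated reporter constructs, harvested 24 h after dosing and analyzed by RT-PCR and capillary electrophoresis.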

[11] = ATG_VDRE_CIS: Attagene CIS-FACTORIAL HepG2 Assay for human Vitamin D Receptor Element (VDRE) (AID 2282968); conditions: HepG2 VDRE cis-reporter transcription, actives raise or lower the signal
Method in brief: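 Transient MRTU transfection of HepG2, 24 h compound exposure. Readout: reporter transcripts via RT-PCR and capillary electrophoresis, fluorescence. Bidirectional fit vs DMSO.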

[12] = biological target: Estrogen receptor (Homo sapiens) (UniProt P03372); assay: ATG_ERa_TRANS: Attagene TRANS-FACTORIAL HepG2 Assay for human Estrogen Receptor alpha (ERa) (AID 2282970; active = hit-call score of the fitted dose curve at least 0.9, where 1 is the maximum); conditions: HepG2 Attagene TRANS ERa GAL4 reporter, mRNA
Chain of Estrogen receptor (Homo sapiens) (P03372 whole entry, looked up, the tested form may be a part): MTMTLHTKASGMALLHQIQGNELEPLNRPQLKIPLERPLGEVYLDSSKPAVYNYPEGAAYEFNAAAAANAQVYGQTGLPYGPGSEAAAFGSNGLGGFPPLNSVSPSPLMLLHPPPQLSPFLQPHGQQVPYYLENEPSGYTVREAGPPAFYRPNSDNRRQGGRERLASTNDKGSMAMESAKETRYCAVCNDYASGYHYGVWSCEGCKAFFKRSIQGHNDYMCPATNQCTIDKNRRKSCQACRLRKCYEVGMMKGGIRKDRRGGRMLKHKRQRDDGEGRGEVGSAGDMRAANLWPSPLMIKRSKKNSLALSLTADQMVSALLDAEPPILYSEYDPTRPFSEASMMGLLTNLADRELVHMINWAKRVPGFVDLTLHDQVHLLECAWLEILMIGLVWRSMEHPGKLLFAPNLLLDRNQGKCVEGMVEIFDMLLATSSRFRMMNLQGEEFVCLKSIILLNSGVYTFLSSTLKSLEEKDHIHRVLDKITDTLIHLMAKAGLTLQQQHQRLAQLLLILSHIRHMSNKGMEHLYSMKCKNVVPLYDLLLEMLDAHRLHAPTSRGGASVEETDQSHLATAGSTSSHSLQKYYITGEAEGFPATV
Method in brief: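 Liver-derived HepG2 cells expressing chimeric nuclear receptor-Gal4 proteins from transient transfection were exposed for 24 hours. Gain of reporter mRNA signal versus DMSO, read by capillary electrophoresis of FAM-labelled PCR products, was recorded.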

[13] = biological target: X-box-binding protein 1 (Homo sapiens) (UniProt P17861); assay: ATG_Xbp1_CIS: Attagene CIS-FACTORIAL HepG2 Assay for human X-box Binding Protein 1 (XBP1) (AID 2282972); conditions: HepG2 XBP1 cis-element reporter, Attagene multiplex; actives raise or lower the signal
Chain of X-box-binding protein 1 (Homo sapiens) (P17861 whole entry, looked up): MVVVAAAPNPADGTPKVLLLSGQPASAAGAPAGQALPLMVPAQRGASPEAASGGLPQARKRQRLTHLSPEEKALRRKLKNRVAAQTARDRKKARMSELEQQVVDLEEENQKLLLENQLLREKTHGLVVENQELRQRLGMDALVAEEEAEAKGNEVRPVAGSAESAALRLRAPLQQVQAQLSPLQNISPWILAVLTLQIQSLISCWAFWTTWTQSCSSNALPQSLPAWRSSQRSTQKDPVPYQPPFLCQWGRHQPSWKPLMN
Method in brief: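 Multiplexed cis-reporter readout in transfected HepG2 liver cells. Exposure lasted 24 hours. Activity in either direction was fitted against DMSO as negative control and baseline.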

[14] = biological target: Glucocorticoid receptor (Homo sapiens) (UniProt P04150); assay: ATG_GR_TRANS: Attagene TRANS-FACTORIAL HepG2 Assay for human Glucocorticoid Receptor (GR) (AID 2282978; active = hit-call score of the fitted dose curve at least 0.9, where 1 is the maximum;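 also: activators score as hits since higher reporter transcript over DMSO is fitted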); conditions: HepG2 Attagene TRANS GR reporter, mRNA transcription
Chain of Glucocorticoid receptor (Homo sapiens) (P04150 whole entry, looked up, the tested form may be a part): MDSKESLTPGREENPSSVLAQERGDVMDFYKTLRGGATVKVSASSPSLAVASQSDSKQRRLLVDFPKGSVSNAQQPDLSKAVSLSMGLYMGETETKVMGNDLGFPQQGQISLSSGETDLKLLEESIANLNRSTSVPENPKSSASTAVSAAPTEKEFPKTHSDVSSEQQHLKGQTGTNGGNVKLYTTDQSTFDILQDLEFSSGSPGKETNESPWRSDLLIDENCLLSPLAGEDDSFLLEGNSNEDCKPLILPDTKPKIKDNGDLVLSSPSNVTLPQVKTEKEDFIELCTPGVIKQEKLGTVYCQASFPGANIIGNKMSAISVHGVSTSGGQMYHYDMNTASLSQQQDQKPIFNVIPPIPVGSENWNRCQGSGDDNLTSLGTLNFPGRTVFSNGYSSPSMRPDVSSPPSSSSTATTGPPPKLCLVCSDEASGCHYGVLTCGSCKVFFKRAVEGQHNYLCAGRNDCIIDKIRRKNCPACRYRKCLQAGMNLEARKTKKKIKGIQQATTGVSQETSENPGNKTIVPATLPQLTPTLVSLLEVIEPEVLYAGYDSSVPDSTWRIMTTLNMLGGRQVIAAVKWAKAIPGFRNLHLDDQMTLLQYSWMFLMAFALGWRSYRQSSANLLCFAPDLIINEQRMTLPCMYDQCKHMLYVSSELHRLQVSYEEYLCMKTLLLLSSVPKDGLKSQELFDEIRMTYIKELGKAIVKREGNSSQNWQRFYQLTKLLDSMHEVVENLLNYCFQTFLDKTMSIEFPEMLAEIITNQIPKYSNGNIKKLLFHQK
Method in brief: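 Measurement of GAL4-UAS-driven reporter mRNA in human HepG2 liver cells 24 h post-dosing, using RT-PCR with fluorescent labelling and capillary electrophoresis; the transfected constructs report exogenous NR-GAL4 chimera activity, fitted upward against DMSO.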

[15] = ATG_GAL4_TRANS: Attagene TRANS-FACTORIAL HepG2 Assay for GAL4 (Internal Marker) (AID 2282976; active = hit-call score of the fitted dose curve at least 0.9, where 1 is the maximum); conditions: HepG2 Attagene TRANS GAL4 internal marker reporter
Method in brief: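 First, HepG2 cells were transfected with reporter units under GAL4-UAS control. Next, they were treated with chemical for 24 h. Finally, RNA was reverse-transcribed, PCR-amplified, FAM-labelled and resolved by capillary electrophoresis, with induction scored against DMSO.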

[16] = ATG_M_19_TRANS: Attagene TRANS-FACTORIAL HepG2 Assay for M19 Transcription Factor (Internal Marker) (AID 2282974; active = hit-call score of the fitted dose curve at least 0.9, where 1 is the maximum); conditions: HepG2 Attagene TRANS-FACTORIAL M19 internal marker reporter
Method in brief: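 Measured here: internal-marker reporter transcript from HepG2 cells transfected with MRTUs, harvested at 24 h. cDNA PCR products were 6-FAM labelled by primer extension, cut with HpaI for 2 h at 37 C, and resolved by CE.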

[17] = biological target: Nuclear receptor subfamily 1 group I member 3 (Homo sapiens) (UniProt Q14994); assay: ATG_CAR_TRANS: Attagene TRANS-FACTORIAL HepG2 Assay for human Constitutive Androstane Receptor (CAR) (AID 2282969; active = hit-call score of the fitted dose curve at least 0.9, where 1 is the maximum;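 also: activators raise reporter mRNA above DMSO so AC50 marks induction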); conditions: HepG2 Attagene TRANS-FACTORIAL CAR reporter
Chain of Nuclear receptor subfamily 1 group I member 3 (Homo sapiens) (Q14994 whole entry, looked up, the tested form may be a part): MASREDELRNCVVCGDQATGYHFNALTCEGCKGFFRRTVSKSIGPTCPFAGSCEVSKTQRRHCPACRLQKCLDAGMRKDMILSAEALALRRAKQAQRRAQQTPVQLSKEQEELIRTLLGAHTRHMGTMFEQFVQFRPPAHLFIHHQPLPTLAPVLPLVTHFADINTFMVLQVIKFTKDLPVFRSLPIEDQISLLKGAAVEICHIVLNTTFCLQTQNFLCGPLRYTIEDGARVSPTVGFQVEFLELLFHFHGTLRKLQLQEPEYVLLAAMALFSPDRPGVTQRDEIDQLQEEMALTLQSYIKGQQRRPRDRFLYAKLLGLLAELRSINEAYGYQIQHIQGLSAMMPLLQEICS
Method in brief: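 Transiently transfected HepG2, multiplex TRANS reporters (CAR-Gal4 chimera driving GAL4-UAS reporter). 24 h dosing. Readout: reporter transcript by RT-PCR + capillary electrophoresis, fluorescence intensity; positive direction vs DMSO.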

[18] = biological target: Androgen receptor (Homo sapiens) (UniProt P10275); assay: ATG_AR_TRANS: Attagene TRANS-FACTORIAL HepG2 Assay for human Androgen Receptor (AR) (AID 2282973; active = hit-call score of the fitted dose curve at least 0.9, where 1 is the maximum); conditions: HepG2 Attagene TRANS-FACTORIAL AR reporter transcription
Method in brief: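 Steps: transfect HepG2 with multiple GAL4-UAS reporter transcription units (TRANS format, exogenous NR-Gal4 protein); dose 24 h; isolate RNA, reverse-transcribe, PCR-amplify, FAM-label, HpaI-digest; resolve by capillary electrophoresis. Positive direction vs DMSO.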

[19] = biological target: Steroid hormone receptor ERR1 (Homo sapiens) (UniProt P11474); assay: ATG_ERRa_TRANS: Attagene TRANS-FACTORIAL HepG2 Assay for human Estrogen-Related Receptor alpha (ERRa) (AID 2282971; active = hit-call score of the fitted dose curve at least 0.9, where 1 is the maximum); conditions: HepG2 Attagene TRANS reporter, ERRa transactivation
Chain of Steroid hormone receptor ERR1 (Homo sapiens) (P11474 whole entry, looked up, the tested form may be a part): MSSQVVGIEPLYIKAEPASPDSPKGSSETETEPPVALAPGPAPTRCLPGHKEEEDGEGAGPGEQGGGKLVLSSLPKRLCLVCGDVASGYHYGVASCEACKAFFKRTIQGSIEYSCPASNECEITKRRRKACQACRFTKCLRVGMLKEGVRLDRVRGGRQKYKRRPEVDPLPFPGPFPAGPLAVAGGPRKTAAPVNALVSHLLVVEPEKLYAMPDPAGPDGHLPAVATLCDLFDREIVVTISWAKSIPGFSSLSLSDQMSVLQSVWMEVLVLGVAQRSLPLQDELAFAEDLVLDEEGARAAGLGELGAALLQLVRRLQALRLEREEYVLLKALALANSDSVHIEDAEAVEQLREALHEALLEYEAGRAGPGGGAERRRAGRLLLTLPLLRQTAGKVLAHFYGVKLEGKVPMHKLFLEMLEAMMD
Method in brief: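 Reporter transcript induction was quantified by RT-PCR and capillary electrophoresis of FAM-labelled, HpaI-cut products after 24 h treatment of HepG2 cells carrying transiently transfected GAL4-UAS reporter units and an exogenous ERRa-Gal4 fusion; activity scored as increase over DMSO.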

[20] = biological target: Estrogen-related receptor gamma (Homo sapiens) (UniProt P62508); assay: ATG_ERRg_TRANS: Attagene TRANS-FACTORIAL HepG2 Assay for human Estrogen-Related Receptor gamma (ERRg) (AID 2282977; active = hit-call score of the fitted dose curve at least 0.9, where 1 is the maximum;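 also: hits increase reporter signal over DMSO so potencies reflect activators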); conditions: HepG2 Attagene TRANS reporter, ERRg transactivation
Chain of Estrogen-related receptor gamma (Homo sapiens) (P62508 whole entry, looked up, the tested form may be a part): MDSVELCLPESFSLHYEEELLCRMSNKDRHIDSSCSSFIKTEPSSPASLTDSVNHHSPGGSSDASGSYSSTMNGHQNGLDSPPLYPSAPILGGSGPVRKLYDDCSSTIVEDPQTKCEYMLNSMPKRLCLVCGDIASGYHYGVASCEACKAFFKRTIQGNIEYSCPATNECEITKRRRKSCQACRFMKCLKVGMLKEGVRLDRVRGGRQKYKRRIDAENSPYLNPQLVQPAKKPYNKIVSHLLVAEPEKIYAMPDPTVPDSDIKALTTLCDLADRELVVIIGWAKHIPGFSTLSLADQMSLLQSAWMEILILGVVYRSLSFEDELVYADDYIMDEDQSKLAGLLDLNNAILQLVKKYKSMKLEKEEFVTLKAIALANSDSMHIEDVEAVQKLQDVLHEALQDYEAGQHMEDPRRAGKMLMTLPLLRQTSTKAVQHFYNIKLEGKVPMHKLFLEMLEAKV
Method in brief: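 Readout: fluorescent reporter-mRNA fragments resolved by capillary electrophoresis after RT-PCR and HpaI cut. Cells: transiently transfected HepG2 carrying GAL4-UAS reporters driven by exogenous NR-Gal4 chimeras, dosed 24 h. Activity fitted upward relative to DMSO baseline.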

Measured: AC50

CCNc1nc(NC(C)(C)C)nc(SC)n1
active: [1] 144 µM | [11] 31.8 µM
not listed: [15] | [16] | [17] | [18] | [19] | [20]
inactive: all other assays above

O=C(NCO)NCO
not listed: [14] | [16] | [17] | [18] | [19] | [20]
inactive: all other assays above

CCCCCCCCSC(=O)Oc1cc(Cl)nnc1-c1ccccc1
active: [7] 124 µM | [8] 170 µM | [9] 71.3 µM | [10] 152 µM | [11] 100 µM
not listed: [14] | [17] | [18] | [19] | [20]
inactive: all other assays above

CCc1ccccc1N
not listed: [14] | [18] | [19] | [20]
inactive: all other assays above

COc1ccc(C=O)cc1
not listed: [14] | [15] | [18] | [19] | [20]
inactive: all other assays above

CC(=O)OC(c1ccccc1)C(Cl)(Cl)Cl (stereo not given)
active: [12] 34.8 µM
not listed: [15] | [17] | [18] | [19] | [20]
inactive: all other assays above

CN(CCCC(=O)c1cccnc1)N=O
not listed: [12] | [15] | [19] | [20]
inactive: all other assays above

CC(C)c1ccc(CO)cc1
active: [11] 36.2 µM | [12] 60.1 µM
not listed: [14] | [15] | [17] | [18] | [20]
inactive: all other assays above

O=C(c1ccccc1)C(Cl)Cl
active: [3] 25.7 µM | [4] 25.2 µM | [5] 26.4 µM | [8] 25 µM | [11] 7.69 µM | [13] 25.1 µM
not listed: [14] | [15] | [17]
inactive: all other assays above

Clc1ccc(C2(Cn3cncn3)CC(Br)CO2)c(Cl)c1 (stereo not given)
active: [1] 99.5 µM | [2] 70.7 µM | [5] 8.75 µM | [11] 6.89 µM | [12] 6.86 µM
not listed: [15] | [16] | [17] | [18] | [19] | [20]
inactive: all other assays above

CCC(C)(C)c1ccc(O)c(C(C)(C)CC)c1
active: [1] 11.1 µM | [11] 15.9 µM | [17] 33.4 µM | [12] 33.4 µM
not listed: [15] | [18] | [20]
inactive: all other assays above

ClCc1cccnc1
active: [4] 30.8 µM | [10] 63.2 µM | [11] 48.3 µM | [13] 58.1 µM
not listed: [14] | [15] | [18] | [19] | [20]
inactive: all other assays above

C[C@@H]1C[C@@H]([C@H](O)CC2CC(=O)NC(=O)C2)C(=O)[C@@H](C)C1
inactive: [1] | [2] | [3] | [4] | [5] | [6] | [7] | [9] | [13] | [20]
active: [1] 27.5 µM | [8] 8.48 µM [middle of 4 runs] | [9] 0.191 µM | [13] 89.5 µM

OCc1ccco1
not listed: [14] | [15] | [16] | [18] | [19]
inactive: all other assays above

O=P(O)(O)CN(CP(=O)(O)O)CP(=O)(O)O
not listed: [17] | [18] | [19] | [20]
inactive: all other assays above

c1ccc(N=NNc2ccccc2)cc1
active: [1] 21.7 µM | [3] 145 µM | [4] 153 µM | [5] 136 µM | [11] 28.4 µM | [12] 27.1 µM | [13] 108 µM
not listed: [14] | [15] | [16] | [18]
inactive: all other assays above

CCOP(=S)(OCC)SCSP(=S)(OCC)OCC
active: [11] 1.32 µM | [12] 3.88 µM
not listed: [15] | [18] | [19] | [20]
inactive: all other assays above
